Compound activity as filed in PubChem BioAssay.
In the library only some 2.4% were active in any assay of this set; here they are far more common.
Pol kappa inh-1 – inhibitors of human DNA polymerase kappa; purified Pol kappa, fluorescent DNA synthesis assay, 10 min; AID 588579; Q9UBT6; 0.53% of 400,000 active; Potency, µM (series often up to 107 µM), for the others: top-dose activity, negative = inhibition, actives largely listed as inhibitors; note: potency is the fitted concentration of half-maximal effect; % is set by controls: 0 for no effect and ±100 for the full control effect
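50 nM final substrate added after 15 min RT preincubation of 10 nM Pol kappa with compound; fluorescence read at 0 and 10 min.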
FEN1 inh-1 – human FEN1 inhibition. Potency, µM (doses to about 114 µM), for the others: top-dose activity change, negative = inhibition, usual class: inhibitors. AID 588795. Recombinant FEN1 flap cleavage, fluorescence, 15 min. P39748. 0.35% of 390,000 active; note: potency is the fitted concentration of half-maximal effect; % is set by controls: 0 for no effect and ±100 for the full control effect; nearly all actives have a fitted effect of over 65% in size
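Quantitative HTS format: each compound was titrated, incubated with 10 nM nuclease for 15 min at room temperature, then challenged with flap substrate at 50 nM final. Signal change over 15 min gave concentration–effect curves.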
Pol iota inh – DNA polymerase iota (human) inhibition; AID 588590; Q9UNA4; Pol iota fluorescent replication assay, 10 min; 1% of 390,000 active; Potency, µM (doses to about 115 µM), inactives show at the top dose activity, negative = inhibition, hits mostly inhibitors; note: potency is the fitted concentration of half-maximal effect
Target sequence (Q9UNA4 whole entry, looked up): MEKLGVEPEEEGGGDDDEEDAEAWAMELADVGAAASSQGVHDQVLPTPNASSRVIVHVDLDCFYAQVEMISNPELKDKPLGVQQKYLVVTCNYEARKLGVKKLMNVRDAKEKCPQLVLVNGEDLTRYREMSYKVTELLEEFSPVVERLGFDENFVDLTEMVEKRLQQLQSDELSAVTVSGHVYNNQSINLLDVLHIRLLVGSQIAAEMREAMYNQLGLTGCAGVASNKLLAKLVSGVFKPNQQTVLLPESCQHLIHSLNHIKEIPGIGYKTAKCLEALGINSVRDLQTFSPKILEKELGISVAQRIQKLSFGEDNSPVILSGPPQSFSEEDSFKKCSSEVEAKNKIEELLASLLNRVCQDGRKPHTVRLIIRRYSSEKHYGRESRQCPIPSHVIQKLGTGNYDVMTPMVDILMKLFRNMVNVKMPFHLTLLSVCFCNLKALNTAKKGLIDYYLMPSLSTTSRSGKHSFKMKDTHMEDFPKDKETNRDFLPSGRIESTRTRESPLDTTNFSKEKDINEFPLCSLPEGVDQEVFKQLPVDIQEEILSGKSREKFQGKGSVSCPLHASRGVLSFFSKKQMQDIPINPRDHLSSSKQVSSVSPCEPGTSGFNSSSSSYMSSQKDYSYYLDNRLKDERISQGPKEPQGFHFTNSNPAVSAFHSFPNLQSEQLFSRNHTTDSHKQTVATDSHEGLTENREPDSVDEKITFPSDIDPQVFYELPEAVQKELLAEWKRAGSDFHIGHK
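Fluorescent replication assay read twice, at 0 min and 10 min after adding 50 nM (final) substrate. Enzyme (10 nM) and compounds were first incubated 15 min at room temperature; enzyme-free buffer wells were negative controls.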
Tb PGK inh – inhibitors of T. brucei phosphoglycerate kinase; PGK/GAPDH coupled, Kinase-Glo luminescence, 60 min; AID 602233; 0.043% of 380,000 active; Potency, µM (series often up to 57.5 µM), for inactives: top-dose activity change, negative = inhibition, usual class: inhibitors; note: potency is the fitted concentration of half-maximal effect; % is set by controls: 0 for no effect and ±100 for the full control effect; nearly all actives have a fitted effect of over 60% in size
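Recombinant glycosomal PGK reaction used 1,3-bisphosphoglycerate generated in-well by GAPDH (100nM final) in 100mM TEA pH 7.6, 5mM MgCl2, 0.01% Tween-20. After 60 minutes at room temperature, ATP was read by Kinase-Glo Plus luminescence end-point.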
POLB inh – DNA polymerase beta (human) inhibition | AID 485314 | 1.3% of 340,000 active | Potency, µM (doses to about 114 µM), without a hit: at the highest dose activity change, negative = inhibition, actives largely listed as inhibitors | Pol beta primer extension/strand displacement, fluorescence kinetic | P06746; note: potency is the fitted concentration of half-maximal effect; % is set by controls: 0 for no effect and ±100 for the full control effect
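Homogeneous kinetic assay of primer extension and strand displacement by 10 nM Pol beta, preincubated 15 min at room temperature with compound before 50 nM substrate (final) was added. Read at 0 and 10 min; four-parameter Hill fit.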
Pol eta inh-1 – DNA polymerase eta (human) inhibition. recombinant Pol eta, fluorescent DNA replication assay. 1.2% of 390,000 active. Potency, µM (doses to about 114 µM), for inactives: at the top dose activity change, negative = inhibition, most hits filed as inhibitors. Q9Y253; note: potency is the fitted concentration of half-maximal effect; % is set by controls: 0 for no effect and ±100 for the full control effect
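Pol eta at 10 nM preincubated with compounds 15 min at room temperature; reaction started with fluorescent substrate (50 nM final) and read kinetically at 0 and 10 min.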
BAZ2B inh – confirmation of human BAZ2B bromodomain inhibitors; shares compounds with Pol kappa inh-1; AlphaScreen BAZ2B / biotin-H3K14Ac peptide displacement; Potency, µM, usual class: inhibitors; 100% of 25 active; calls by dose curve
AlphaScreen ctr – AlphaScreen signal interference, BAZ2B hit counter-screen; shares compounds with Pol kappa inh-1; AlphaScreen biotin-His6 peptide bead counterscreen, signal decrease; Potency, µM (series often up to 57.1 µM), for the others: at the top dose activity change, negative = inhibition, most hits filed as inhibitors; 25 tested, under 10 active;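 active = clear concentration-dependent signal drop in the bead assay lacking the target, so a primary-screen artifact; inconclusive = weak, partial or single-dose response; inactive = no response, so a real primary hit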
TbPGK inh – blocks T. brucei phosphoglycerate kinase; shares compounds with Pol kappa inh-1; TbPGK coupled GAPDH assay, Kinase-Glo luminescence; Potency, µM (doses to about 57.5 µM), for the others: at the highest dose activity change, negative = inhibition, usual class: inhibitors; 79% of 500 active; note: potency is the fitted concentration of half-maximal effect; % is set by controls: 0 for no effect and ±100 for the full control effect; nearly all actives have a fitted effect of over 65% in size
POLI cherry-pick – Human Pol iota inhibitor confirmatory assay. shares compounds with Pol kappa inh-1. Pol iota primer extension, TAMRA/BHQ fluorescence. Potency, µM, hits mostly inhibitors. 77% of 1,500 active; note: potency is the fitted concentration of half-maximal effect
Pol kappa inh-2 – confirmation of human DNA polymerase kappa inhibitors. shares compounds with Pol eta inh-1. purified Pol-kappa, fluorescent strand-displacement substrate. Potency, µM, actives largely listed as inhibitors. 76% of 920 active. AID 720501; note: potency is the fitted concentration of half-maximal effect
Pol eta inh-2 – Pol eta (human) inhibition, cherry-pick confirmation | Pol eta primer extension, TAMRA/BHQ fluorescence, 10 min | Potency, µM, most hits filed as inhibitors | shares compounds with Pol eta inh-1 | AID 720502 | 64% of 2,600 active; note: potency is the fitted concentration of half-maximal effect
FEN1 inh-2 – confirmation of human FEN1 inhibitors. AID 720498. shares compounds with FEN1 inh-1. Potency, µM, most hits filed as inhibitors. 79% of 880 active. FEN1 flap cleavage, TAMRA/BHQ2 fluorogenic DNA substrate; note: potency is the fitted concentration of half-maximal effect; nearly all actives have a fitted effect of over 60% in size
Active calls of the source: *; ? = inconclusive; nt = no result shown; [ ] = remark or other dose. Unless noted, calls come from the whole dose curve; as a rule, active = well fitted curve in the direction sought with a large enough effect; inconclusive = small, poorly fitted or top-dose-only effect, or another doubt; inactive = no such curve, though single readings can be large; an effect the other way counts as inactive or inconclusive.

SMILES	Pol kappa inh-1	FEN1 inh-1	Pol iota inh	Tb PGK inh	POLB inh	Pol eta inh-1	POLI cherry-pick	FEN1 inh-2	others
O=c1c2ccccc2nc(-c2ccccc2)n1-c1ccccc1	-3%	17%	1%	-5%	-2%	2%	nt	nt
C[C@]12CC[C@H]3[C@@H](CC[C@@]45O[C@@H]4C(=O)C(C#N)C[C@]35C)[C@@H]1CC[C@@H]2O (stereo not given in full)	2%[19.4 µM]	nt	nt	nt	nt	nt	nt	nt
C=CCN1C(=O)/C(=C/c2ccc(Br)s2)C(=O)NC1=S	79µM*	?	18µM*	-2%	?	20µM*	nt	nt	Pol eta inh-2=?
C=CCN1C(=O)/C(=C/c2ccc3c(c2)CCCN3CCC)C(=O)NC1=S	?	-10%	?	-8%	?	71µM*	nt	nt	Pol eta inh-2=67*
COCCNC(=O)c1c(NC(=O)c2ccc(Br)o2)n(Cc2ccccc2)c2nc3ccccc3nc12	-10%	-19%	?	-7%	-2%	-19%	nt	nt
Cc1nc(NC(=O)c2ccccc2)sc1-c1csc(Nc2ccc(C(=O)O)cc2)n1	-26%	35µM*	?	?	16%	18µM*	42*	nt	BAZ2B inh=28*;AlphaScreen ctr=-17%;Pol kappa inh-2=38*;Pol eta inh-2=43*
COc1ccc2nc(NC(=O)c3nc(S(=O)(=O)Cc4cccc(C)c4)ncc3Cl)sc2c1	?	18%	?	-6%	32µM*	79µM*	75*	nt	Pol eta inh-2=?
Cc1oc2ccc(O)c(CN3CCCCCC3)c2c1C(=O)Nc1cccc(Cl)c1C	-14%	2%	-4%	10%	-9%	?	nt	nt
COC1(C)CC(c2ccccc2)c2c(c3ccccc3oc2=O)O1 (stereo not given)	-2%[60.1 µM]	nt	nt	nt	nt	nt	nt	nt
CCOc1ccc(NC(=S)N2CCC(NC(=O)c3ccccc3C)CC2)cc1	3%	3%	31%	-19%	2%	-9%	nt	nt
C[C@@H](NC(=O)[C@@H](N)Cc1ccc(O)cc1)C(=O)NCC(=O)N(C)[C@@H](Cc1ccccc1)C(=O)NCCO	13%[60.1 µM]	nt	nt	nt	nt	nt	nt	nt
